Measurements as given in ChEMBL document CHEMBL3988442, “University of Dundee, Small-Polar-MMV Screening Library” (2021).
For some of these results: Potency and affinity values are given separately.

What was measured:
Parameters in all cases: scale not given: direction of the effect not stated beside the values
[1] = biological target: Protein translocase subunit SecA (Escherichia coli (strain K12)) (UniProt P10408); assay: Assay to Identify E. coli SecA ATPase Inhibitors; format: functional; conditions: 30 µM
[2] = biological target: T1, Ubiquitin-activating enzyme e1, putative (Leishmania donovani (strain BPK282A1)) (UniProt E9BSI1); assay: Leishmania donovani Ubiquitin Activating Enzyme (LdE1); format: functional; conditions: 30 µM
T1 sequence (whole entry): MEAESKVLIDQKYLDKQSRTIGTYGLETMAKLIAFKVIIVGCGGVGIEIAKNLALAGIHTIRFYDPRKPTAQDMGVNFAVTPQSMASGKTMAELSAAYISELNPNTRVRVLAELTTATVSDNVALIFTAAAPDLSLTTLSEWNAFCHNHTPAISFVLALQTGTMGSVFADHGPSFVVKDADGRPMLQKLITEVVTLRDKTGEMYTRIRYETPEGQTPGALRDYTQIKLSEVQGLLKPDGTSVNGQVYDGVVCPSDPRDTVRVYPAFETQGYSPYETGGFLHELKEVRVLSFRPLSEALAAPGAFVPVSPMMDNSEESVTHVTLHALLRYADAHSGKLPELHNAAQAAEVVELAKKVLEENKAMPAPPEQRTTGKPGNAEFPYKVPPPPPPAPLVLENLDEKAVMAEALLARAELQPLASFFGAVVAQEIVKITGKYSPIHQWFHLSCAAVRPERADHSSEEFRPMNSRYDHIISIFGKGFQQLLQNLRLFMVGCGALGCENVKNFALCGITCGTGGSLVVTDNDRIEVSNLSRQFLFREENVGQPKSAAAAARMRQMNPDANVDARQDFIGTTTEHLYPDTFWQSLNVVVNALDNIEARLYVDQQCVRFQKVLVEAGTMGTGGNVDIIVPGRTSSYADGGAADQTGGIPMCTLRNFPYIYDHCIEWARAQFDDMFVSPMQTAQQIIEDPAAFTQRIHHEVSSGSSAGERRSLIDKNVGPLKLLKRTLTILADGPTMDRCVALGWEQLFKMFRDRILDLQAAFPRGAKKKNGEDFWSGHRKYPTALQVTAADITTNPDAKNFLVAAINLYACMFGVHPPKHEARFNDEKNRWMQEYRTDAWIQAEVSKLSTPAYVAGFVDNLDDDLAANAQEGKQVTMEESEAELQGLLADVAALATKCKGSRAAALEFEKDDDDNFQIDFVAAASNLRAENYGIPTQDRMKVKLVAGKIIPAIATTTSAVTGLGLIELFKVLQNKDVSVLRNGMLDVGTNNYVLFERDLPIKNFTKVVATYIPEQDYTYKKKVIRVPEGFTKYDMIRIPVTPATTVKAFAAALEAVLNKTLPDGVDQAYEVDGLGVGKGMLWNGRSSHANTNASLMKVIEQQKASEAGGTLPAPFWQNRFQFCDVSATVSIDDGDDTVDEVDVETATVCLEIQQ

[3] = biological target: AMP-activated protein kinase, AMPK (Homo sapiens) (UniProt P54646+O43741+P54619+Q9UGJ0+Q9Y478+Q13131+Q9UGI9); assay: AMP-dependent Kinase enzyme assay. An in vitro enzyme assay that detects ADP turnover that is directly proportional to AMPK activity. This uses naive AMPK that is activated during the assay with MK-8722; format: functional; conditions: 30 µM
[4] = biological target: Sialic acid-binding Ig-like lectin 9 (Homo sapiens) (UniProt Q9Y336); assay: Hs-Siglec9 ALPHAscreen SOP 20170721; conditions: 10 µM
Trypanosoma cruzi = assay: Trypanosoma cruzi phosphomannomutase and mannose-1-phosphate guanylyltransferase assay; format: functional; conditions: 10 µM
[5] = biological target: T2, Arginase-2, mitochondrial (Homo sapiens) (UniProt P78540); assay: in vitro enzyme assay to detect the production of urea directly proportional to the activity of Arginase II; format: functional; conditions: 33.3 µM; note: in the data most compounds retested in dose-response had high values
T2 sequence (whole entry): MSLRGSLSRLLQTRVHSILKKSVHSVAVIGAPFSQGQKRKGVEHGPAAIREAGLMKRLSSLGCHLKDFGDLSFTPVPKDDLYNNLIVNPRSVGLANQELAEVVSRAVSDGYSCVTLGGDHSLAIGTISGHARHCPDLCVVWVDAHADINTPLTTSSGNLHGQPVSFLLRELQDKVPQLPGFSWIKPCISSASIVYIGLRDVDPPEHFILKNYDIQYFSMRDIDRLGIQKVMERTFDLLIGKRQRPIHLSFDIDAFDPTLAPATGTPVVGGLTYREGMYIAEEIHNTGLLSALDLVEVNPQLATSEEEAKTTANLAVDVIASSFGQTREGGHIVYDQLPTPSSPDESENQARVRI

[6] = biological target: T3, Proteasome subunit beta (Trypanosoma cruzi) (UniProt O96673); assay: Trypanosoma cruzi proteasome chymotrypsin-like activity (TcProtChymo) assay.; note: in the data most compounds retested in dose-response had high values; format: functional; conditions: 9.37 µM
T3 sequence (whole entry): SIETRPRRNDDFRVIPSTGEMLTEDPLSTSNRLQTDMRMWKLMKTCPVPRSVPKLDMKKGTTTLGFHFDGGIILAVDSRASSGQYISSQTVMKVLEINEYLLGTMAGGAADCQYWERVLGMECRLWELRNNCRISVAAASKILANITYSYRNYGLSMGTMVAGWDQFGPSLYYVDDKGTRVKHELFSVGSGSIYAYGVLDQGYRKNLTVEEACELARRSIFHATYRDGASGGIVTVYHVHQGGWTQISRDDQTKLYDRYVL

Homo sapiens = species: Homo sapiens; assay: To identify inhibition of the IFN signalling (Jak-Stat) pathway via expression of an eGFP reporter gene under the control of an IFN-stimulated response element (ISRE) containing MxA promoter.; format: functional; conditions: 30 µM
[7] = biological target: T4, Tyrosyl-tRNA synthetase, putative (Trypanosoma cruzi (strain CL Brener)) (UniProt Q4DSP6); assay: Trypanosoma cruzi tyrosyl tRNA synthetase (TcYRS) _High Tyrosine SOP; format: functional; conditions: 30 µM; note: in the data most compounds retested in dose-response had high values
T4 sequence (whole entry): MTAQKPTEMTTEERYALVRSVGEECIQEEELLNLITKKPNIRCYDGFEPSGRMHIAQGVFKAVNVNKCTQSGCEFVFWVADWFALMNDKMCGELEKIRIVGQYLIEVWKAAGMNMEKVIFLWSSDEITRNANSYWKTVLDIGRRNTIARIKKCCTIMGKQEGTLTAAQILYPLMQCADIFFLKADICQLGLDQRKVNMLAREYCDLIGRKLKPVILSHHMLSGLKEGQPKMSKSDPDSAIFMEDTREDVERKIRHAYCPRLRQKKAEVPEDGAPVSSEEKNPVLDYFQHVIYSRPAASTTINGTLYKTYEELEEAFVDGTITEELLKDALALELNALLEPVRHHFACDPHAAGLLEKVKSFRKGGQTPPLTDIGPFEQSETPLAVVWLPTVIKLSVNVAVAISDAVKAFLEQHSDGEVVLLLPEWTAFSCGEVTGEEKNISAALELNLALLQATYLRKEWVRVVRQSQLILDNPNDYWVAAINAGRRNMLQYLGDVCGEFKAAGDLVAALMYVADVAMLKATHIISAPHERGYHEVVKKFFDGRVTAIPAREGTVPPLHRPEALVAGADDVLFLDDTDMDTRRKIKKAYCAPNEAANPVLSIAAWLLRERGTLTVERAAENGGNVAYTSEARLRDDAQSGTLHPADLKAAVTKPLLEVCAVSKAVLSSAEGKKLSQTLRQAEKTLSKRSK

[8] = biological target: T4, Tyrosyl-tRNA synthetase, putative (Trypanosoma cruzi (strain CL Brener)); assay: Trypanosoma cruzi tyrosyl tRNA synthetase (TcYRS) SOP; format: functional; conditions: 30 µM
[9] = biological target: Chromo domain-containing protein 1 (Saccharomyces cerevisiae (strain ATCC 204508 / S288c) (Baker's yeast)) (UniProt P32657); assay: ScCHD-1 Enzyme Inhibition Assay; format: functional; conditions: 30 µM; note: in the data most compounds retested in dose-response had high values
Chromo domain-containing protein 1 (Saccharomyces cerevisiae (strain ATCC 204508 / S288c) (Baker's yeast)), sequence (P32657 whole entry, the tested form may be a part): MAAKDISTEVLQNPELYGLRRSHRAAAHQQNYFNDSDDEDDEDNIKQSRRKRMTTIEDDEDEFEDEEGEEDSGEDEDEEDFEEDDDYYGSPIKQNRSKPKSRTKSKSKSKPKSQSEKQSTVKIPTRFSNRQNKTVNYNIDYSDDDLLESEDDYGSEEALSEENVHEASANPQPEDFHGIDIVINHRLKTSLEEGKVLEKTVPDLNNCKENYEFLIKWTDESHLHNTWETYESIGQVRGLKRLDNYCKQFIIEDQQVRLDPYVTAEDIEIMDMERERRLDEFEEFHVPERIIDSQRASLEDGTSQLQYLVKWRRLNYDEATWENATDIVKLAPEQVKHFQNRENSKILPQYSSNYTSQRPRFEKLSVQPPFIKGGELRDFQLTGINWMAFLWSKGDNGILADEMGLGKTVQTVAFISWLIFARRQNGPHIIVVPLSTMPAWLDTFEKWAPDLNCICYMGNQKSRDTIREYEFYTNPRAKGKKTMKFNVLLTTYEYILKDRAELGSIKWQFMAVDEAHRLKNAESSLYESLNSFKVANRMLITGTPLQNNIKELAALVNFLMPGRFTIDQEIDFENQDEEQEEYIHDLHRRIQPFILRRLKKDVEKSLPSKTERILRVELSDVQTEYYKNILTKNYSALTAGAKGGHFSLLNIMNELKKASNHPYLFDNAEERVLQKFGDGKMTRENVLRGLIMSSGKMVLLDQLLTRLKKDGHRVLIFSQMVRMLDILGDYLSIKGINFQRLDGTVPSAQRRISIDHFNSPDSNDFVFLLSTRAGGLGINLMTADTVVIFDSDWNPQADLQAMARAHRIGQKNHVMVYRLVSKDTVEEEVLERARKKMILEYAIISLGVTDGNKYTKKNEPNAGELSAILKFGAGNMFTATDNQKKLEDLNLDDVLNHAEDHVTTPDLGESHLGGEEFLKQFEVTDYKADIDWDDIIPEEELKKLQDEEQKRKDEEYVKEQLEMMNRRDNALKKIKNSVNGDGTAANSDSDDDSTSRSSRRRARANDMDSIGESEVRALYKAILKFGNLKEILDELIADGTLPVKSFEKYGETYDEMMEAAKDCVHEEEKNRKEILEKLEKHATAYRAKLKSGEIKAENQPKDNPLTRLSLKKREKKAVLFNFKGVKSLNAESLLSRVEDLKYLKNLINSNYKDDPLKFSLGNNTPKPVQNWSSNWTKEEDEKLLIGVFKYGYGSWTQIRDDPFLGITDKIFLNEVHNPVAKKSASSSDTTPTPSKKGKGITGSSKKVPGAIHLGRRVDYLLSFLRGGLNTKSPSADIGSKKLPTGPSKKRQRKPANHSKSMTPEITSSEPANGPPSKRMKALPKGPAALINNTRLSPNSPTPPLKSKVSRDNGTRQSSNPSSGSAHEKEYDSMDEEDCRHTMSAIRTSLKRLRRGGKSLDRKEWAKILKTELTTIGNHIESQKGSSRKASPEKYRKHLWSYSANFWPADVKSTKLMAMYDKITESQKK

Protein translocase subunit SecA (Escherichia coli (strain K12)), sequence (P10408 whole entry): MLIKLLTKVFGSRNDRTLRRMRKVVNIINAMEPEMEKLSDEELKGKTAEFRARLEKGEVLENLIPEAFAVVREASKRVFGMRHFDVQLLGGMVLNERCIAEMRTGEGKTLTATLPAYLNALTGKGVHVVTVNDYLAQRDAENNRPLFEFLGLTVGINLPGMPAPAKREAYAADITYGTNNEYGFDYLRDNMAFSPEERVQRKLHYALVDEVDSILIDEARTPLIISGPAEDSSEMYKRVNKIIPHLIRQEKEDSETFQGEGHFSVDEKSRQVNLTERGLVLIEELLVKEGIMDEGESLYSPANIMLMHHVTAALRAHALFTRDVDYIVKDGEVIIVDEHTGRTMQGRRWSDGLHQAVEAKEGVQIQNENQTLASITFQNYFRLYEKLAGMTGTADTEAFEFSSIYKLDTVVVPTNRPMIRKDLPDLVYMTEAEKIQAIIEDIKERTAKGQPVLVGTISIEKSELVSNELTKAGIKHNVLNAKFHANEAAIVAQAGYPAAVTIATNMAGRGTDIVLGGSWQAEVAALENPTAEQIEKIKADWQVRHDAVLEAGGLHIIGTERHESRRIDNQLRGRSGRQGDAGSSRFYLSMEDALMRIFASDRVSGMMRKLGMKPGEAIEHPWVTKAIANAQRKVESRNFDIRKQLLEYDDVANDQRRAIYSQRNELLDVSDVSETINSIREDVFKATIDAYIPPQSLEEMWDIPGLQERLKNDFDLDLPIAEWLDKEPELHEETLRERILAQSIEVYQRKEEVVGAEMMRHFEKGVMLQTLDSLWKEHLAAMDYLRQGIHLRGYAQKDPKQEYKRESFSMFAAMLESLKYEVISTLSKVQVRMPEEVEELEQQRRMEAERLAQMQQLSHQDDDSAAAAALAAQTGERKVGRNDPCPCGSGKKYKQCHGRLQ
Sialic acid-binding Ig-like lectin 9 (Homo sapiens), sequence (Q9Y336 whole entry): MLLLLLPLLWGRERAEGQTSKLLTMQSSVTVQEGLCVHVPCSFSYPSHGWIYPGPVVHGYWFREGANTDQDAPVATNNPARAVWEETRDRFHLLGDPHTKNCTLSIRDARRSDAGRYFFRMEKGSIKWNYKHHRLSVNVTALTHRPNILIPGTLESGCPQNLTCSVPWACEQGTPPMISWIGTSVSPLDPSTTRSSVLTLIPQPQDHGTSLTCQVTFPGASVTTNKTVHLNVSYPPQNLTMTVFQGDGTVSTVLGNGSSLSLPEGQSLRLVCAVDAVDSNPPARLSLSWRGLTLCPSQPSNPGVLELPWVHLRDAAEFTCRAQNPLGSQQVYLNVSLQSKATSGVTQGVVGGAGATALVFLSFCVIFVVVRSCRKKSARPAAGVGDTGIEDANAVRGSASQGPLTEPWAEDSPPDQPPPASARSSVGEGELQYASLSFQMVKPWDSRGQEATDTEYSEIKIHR

SMILES | Percent Effect [1] [%] | Percent Effect [2] [%] | Percent Effect [3] [%] | Percent Effect [4] [%] | Percent Effect (Trypanosoma cruzi) [%] | Percent Effect [5] [%] | Percent Effect [6] [%] | Percent Effect (Homo sapiens) [%] | Percent Effect [7] [%] | Percent Effect [8] [%] | Percent Effect [9] [%]
CCc1csc(C2CCCN(C(=O)c3c[nH]c(C)n3)C2)n1 (stereo not drawn) | -1.65 | 7.79 | -3.3 | 1.9 | 6.18 | -1.78 | -3.88 | -6.54 | 2.91 | 12.2 | -6.32
Cc1cc(C)n(CC2CN(Cc3nnsc3Cl)CCO2)n1 (stereo not drawn) | -1.37 | 21.1 | 3.21 | 2.78 | -2.82 | -4.21 | 14.7 | -18.7 | 4.41 | 17.1 | -7.75
CCc1ccc(C(=O)Nc2ccc(CC3CC(=O)NC3=O)cc2)cc1 (stereo not drawn) | -1.66 | 8.22 | 15.3 | 3.15 | 1.76 | 5.46 | 11.9 | 11.7 | 2.15 | 12.5 | -6.28
CC(C)Cc1noc(CN2CCCC(Cn3cncn3)C2)n1 (stereo not drawn) | -4.29 | 16.2 | -4.96 | 16.6 | 3.25 | 2.03 | 7 | 13.5 | 11.9 | 28.1 | -7.85
CC(=O)N1CCN(C)CC(COCc2ccccc2)C1 (stereo not drawn) | -5.71 | 12.2 | 7.92 | 3.51 | 4.54 | -2.09 | -1.09 | 6.97 | 4.3 | 6.49 | -11.4
COc1ccccc1CN1CC[C@]2(C[C@H](OC)CO2)C1 | -4.71 | 9.33 | 3.5 | 4.02 | -4.52 | -12.5 | 15 | -8.4 | 5.29 | 7.69 | -5.98
CCCOCCN1CCC2(CC1)CC(c1ccccc1)C(=O)N2C (stereo not drawn) | 6.56 | 5.33 | -0.289 | -1.03 | -9.45 | -4.69 | 18.8 | 48.6 | -2.73 | 1.24 | -5.61
COc1ccc(C2CCCN2C(=O)NCCNc2ncccn2)cc1 (stereo not drawn) | 0.96 | 2.74 | -8.6 | -2.28 | -7.83 | 6.36 | 19.3 | 16.6 | 5.38 | 12.5 | -6.8
